Experimental findings from PubChem BioAssay (NCATS) are described below.

Values joined by “and” are separate entries in the source; they are usually repeats but may differ in a detail not shown here. Equal values may be shown once. Inconclusive results are not listed. Active and inactive are the calls of the source. Calls follow the shape of the full dose curve.

Bile acid receptor (Homo sapiens), sequence (Q96RI1 whole entry, looked up): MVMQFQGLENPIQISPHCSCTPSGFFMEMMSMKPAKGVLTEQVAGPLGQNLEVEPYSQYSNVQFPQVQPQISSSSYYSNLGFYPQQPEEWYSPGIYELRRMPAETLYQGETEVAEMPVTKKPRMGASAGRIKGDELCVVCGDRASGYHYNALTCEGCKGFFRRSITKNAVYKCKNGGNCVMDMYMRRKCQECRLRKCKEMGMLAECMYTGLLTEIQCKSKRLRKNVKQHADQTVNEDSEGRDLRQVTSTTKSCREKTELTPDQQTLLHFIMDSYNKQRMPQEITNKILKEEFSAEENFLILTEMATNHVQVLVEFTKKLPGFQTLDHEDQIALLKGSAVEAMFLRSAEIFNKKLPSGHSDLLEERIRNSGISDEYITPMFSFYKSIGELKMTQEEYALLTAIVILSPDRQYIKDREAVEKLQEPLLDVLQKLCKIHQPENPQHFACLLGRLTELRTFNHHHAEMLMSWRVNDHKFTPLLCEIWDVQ

The target of the assay is Bile acid receptor (Homo sapiens) (UniProt Q96RI1). Put plainly: qHTS assay for small molecule agonists of farnesoid X receptor signaling (AID 588527).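 Also: series mostly up to about 77 µM; 0% = vehicle basal and 100% = reference agonist.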 The following applies: HEK293T FXR-UAS-bla, beta-lactamase ratio, 16 h; activation: active compounds read high. From the text:
NIH Chemical Genomics Center [NCGC] U.S. Environmental Protection Agency [EPA] National Institutes of Environmental Health Sciences [NIEHS] National Toxicology Program [NTP] NCGC Assay Overview The farnesoid-X-receptor (FXR), a nuclear hormone receptor is highly expressed in liver, intestine, kidney and adrenal cortex. Natural ligands of FXR are the bile acids (Cholic acid, Chenodeoxy cholic acid etc). It is an important regulator of diverse metabolic pathways, including the bile acid homeostasis, lipid and glucose metabolisms. FXR regulates the expression of target genes by binding either as a monomer or as a heterodimer with RXR (retinoid X receptor). As FXR regulates a large number of target genes involved in bile acid, lipoprotein and glucose metabolisms, it is a potential pharmacological target for bile acid and lipid disorders. Thus screening environmental chemicals on FXR signaling can be used for the studies focused on metabolic syndrome, hepatic and intestinal toxicity etc.
NCGC Assay Protocol Summary Using a beta-lactamase reporter-gene under control of Farnesoid X receptor (FXR) response element, a cell-based assay [GeneBLAzer FXR-UAS-bla assay developed by Invitrogen] was used to measure FXR ligands signaling. GeneBLAzer FXR-UAS-bla HEK293T cells were used with assay medium containing 10% dialyzed FBS. The assay was performed in clear bottom black Greiner 1536-well plates. Chenodeoxycholic acid and Guggulsterone were used in the screen as agonist and antagonist positive controls respectively. Library compounds were measured for their ability to stimulate the reporter gene activity. Compounds were screened in a titration series in 1536-well format. […] Data was normalized relative to Chenodeoxycholic acid control (100 uM, 100%), and DMSO only wells (basal, 0%). Concentration-response titration points for each compound were fitted to the Hill equation yielding concentrations of half-maximal stimulation (EC50) and maximal response (efficacy) values. qHTS protocol for FXR beta-lactamase assay in agonist mode [Step] [Parameter] [Value] [Description] 1. Reagent; 6 uL; 5000 cells/well 2. Incubation; 37 C for 5-7 hrs 3. Compounds; 23 nL; 0.59 nM to 92 uM 4. Controls (Chenodeoxycholic acid); 23 nL, - One column with dose response, start 200 uM, 1:2 dilutions in duplicates - Final concentrations of 100 uM and 60 uM in two columns 5. Incubation; 37 C for 16 hrs 6. Detection reagent; 1 uL of CCF4-dye 7. Incubation; RT for 2 hrs 8. Detection; Fluorescence; Envision plate reader
With `CCOP(N)(=O)Oc1ccc(SC)c(C)c1` (stereo not given), the activation is 3.26% (inactive). For `C1CCOC1` the value was -4.53% (inactive). Next, `O=Cc1cccc(Br)c1`: -4.69% (inactive). Consider `CCCC/C=C\CCCCCCCCO`, for which the activation was -5.44% (inactive). For `C[Si](Cn1cncn1)(c1ccc(F)cc1)c1ccc(F)cc1` the value was 2.34% (inactive); for `CC(COc1ccc(C(C)(C)C)cc1)OS(=O)OCCCl` (stereo not given), 3.02% (inactive).

For the compound `C(=NC1CCCCC1)=NC1CCCCC1`, the activation was 1.63% (inactive). As for `CCOP(OCC)OCC`, the activation is -1.35% (inactive). As for `CC(C)C(=O)OCC(C)(C)C(O)C(C)C` (stereo not given), the activation is -0.406% (inactive). As for `O=P(Oc1ccccc1)(Oc1ccccc1)Oc1ccccc1`, the activation is 1.95% (inactive). For `CN(C)C=O`, the activation is -2.96% (inactive) and -2.36% (inactive) and -5.04% (inactive).

Consider `CCC[CH2][Sn](=[O])[CH2]CCC`, for which the activation is -6.54% (inactive).

With `C1CC[CH]([Sn]([CH]2CCCCC2)[CH]2CCCCC2)CC1`, the activation is 0.852% (inactive). For `CC1(C)[C@H](C(=O)O[C@H](C#N)c2cccc(Oc3ccccc3)c2)[C@@H]1/C=C(\Cl)C(F)(F)F`, the activation is -0.137% (inactive). In the case of `CCC(C)O` (stereo not given), the activation was 0.0237% (inactive). For `CCOP(=S)(OCC)Oc1cnc2ccccc2n1` the value was 1.65% (inactive); for `Cc1c(COC(=O)C2C(/C=C(\Cl)C(F)(F)F)C2(C)C)cccc1-c1ccccc1` (stereo not given), 2.08% (inactive). Next, `Nc1cccc(Cl)c1Cl`: 2.15% (inactive); `CCOP(=S)(OCC)SCC(=O)NC(C)C`: 0.181% (inactive). Next, `O=C(O)c1ccc(Cl)c(Cl)c1`: -2.87% (inactive); `Clc1ccc([C@]2(Cn3cncn3)C[C@@H](Br)CO2)c(Cl)c1`: -2.66% (inactive) and -2.04% (inactive). As for `CCCCCCCCCCCCCCCO`, the activation is -2.39% (inactive).

With `c1ccccc1`, the activation is -0.124% (inactive) [middle of 4 runs]. For `OCl`, the activation is 1.09% (inactive).

Regarding `COc1ccc([N+](=O)[O-])cc1N`, the activation is 0.186% (inactive) and -0.616% (inactive). For `C=CC(=O)NCO` the value was 0.901% (inactive) and -4.9% (inactive); for `O=C(O)CCCCCCCCC(=O)O`, -3.53% (inactive); for `Cc1ccc(C#N)cc1`, -2.61% (inactive). Next, `Cc1ccccc1OCC1CO1` (stereo not given): -1.27% (inactive); `C[Si](C)(C)Cl`: 1.08% (inactive); `CCC(C)Nc1ccc(NC(C)CC)cc1` (stereo not given): -2.74% (inactive). Next, `O=C1C=CCCC1`: -1.48% (inactive); `CCCCNS(=O)(=O)c1ccccc1`: 2.61% (inactive). With `O=C(NC(=O)c1c(F)cccc1F)Nc1ccc(Cl)cc1`, the activation was 1.72% (inactive).

Regarding `Nc1cccc2c(=O)[nH][nH]c(=O)c12`, the activation is 1.93% (inactive).

Regarding `COC[C@H](C)N(C(=O)CCl)c1c(C)csc1C`, the activation is -0.72% (inactive). For the compound `CC(O)CN(CC(C)O)CC(C)O` (stereo not given), the activation is 0.256% (inactive). For `COc1cc(-c2ccc(N=C=O)c(OC)c2)ccc1N=C=O` the value was 0.158% (inactive); for `CCCCC/C=C/C=C/C=O`, 3.19% (inactive) and -0.429% (inactive).

`CO/N=C(/C(=O)OC)c1ccccc1COc1ccccc1C`: the activation is -0.265% (inactive).
